# Laboratory results from PubChem BioAssay (Tox21).
# Values joined by “and” are separate entries in the source; they are usually repeats but may differ in a detail not shown here. Equal values may be shown once. Values without a mark were called inactive. Records with an inconclusive call do not appear. A call without a number means that no potency is given here. Active and inactive are the calls of the source. Unless noted, the call rests on the fitted dose curve; in most records, active means well fitted curve in the direction sought with a large enough effect in the repeat runs; inconclusive means weak or mixed curves; inactive means no such curve, though single readings can be large; an effect the other way counts as inactive or inconclusive.
# Key:
# [1] = qHTS assay for small molecules that induce genotoxicity in human embryonic kidney cells expressing luciferase-tagged ATAD5 (AID 651632); further: nearly all actives have a fitted effect of over 15% in size; further: potency means the concentration at half of the fitted maximal effect
# Procedure, shortened: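 Cells were seeded at 2,000 per well, dosed with compound, and incubated 16 hr at 37C in 5% CO2. Luciferase activity was then quantified after a 30 min room-temperature incubation with Amplite.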
# [2] = qHTS assay for small molecule agonists of the p53 signaling pathway - cell viability (AID 651633; calls by dose curve;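 further: p53RE-bla HCT reporter cells with a stable beta-lactamase p53 reporter; series mostly up to about 83 µM; nearly all actives have a fitted effect of over 30% in size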)
# Procedure, shortened: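 Viability counter-read: CellTiter-Glo luminescence (30 min, room temperature) in the same p53RE-bla plates. These plates had been exposed to compounds for 16 h at 37 C.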
# [3] = qHTS assay for small molecules that induce genotoxicity in human embryonic kidney cells expressing luciferase-tagged ATAD5 - cell viability (AID 651634; calls by dose curve; further: nearly all actives have a fitted effect of over 25% in size)
# Procedure, shortened: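 Cells (HEK293T, luciferase-tagged ATAD5) are seeded at 2,000 per well, dosed with compound or DMSO vehicle, and incubated 15.5 hr at 37C and 5% CO2. CellTiter-Fluor is added for 30 min before fluorescence is measured.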
# [4] = qHTS assay for small molecule disruptors of the mitochondrial membrane potential - cell viability (AID 720634; calls by dose curve;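 further: human HepG2 liver cancer cells; series mostly up to about 83 µM; nearly all actives have a fitted effect of over 20% in size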)
# Procedure, shortened: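 Cytotoxicity was measured by ATP quantitation in HepG2 wells that had first been treated with compound for 1 hr and stained with m-MPI dye; CellTiter-Glo incubation was 30 min at room temperature.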
# [5] = qHTS assay to test for compound auto fluorescence at 590 nm (red) in HepG2 cells (AID 720674)
# Procedure, shortened: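 1 hr compound incubation on HepG2 cells, 37 C, 5% CO2; plate read ex 540 nm / em 590 nm; intensities reported as Rose Bengal sodium equivalents.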
# [6] = qHTS assay to test for compound auto fluorescence at 535 nm (green) in HepG2 cells (AID 720675)
# [7] = qHTS assay to test for compound auto fluorescence at 460 nm (blue) in HEK293 cells (AID 720678)
# Procedure, shortened: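 HEK293 cells (2,000/well, medium with 10% dialyzed FBS) attached 4-5 hr, then exposed to compound overnight at 37C, 5% CO2. Blue fluorescence read at 405/460 nm, with triamterene as reference fluorophore.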
# [8] = qHTS assay to test for compound auto fluorescence at 590 nm (red) in HEK293 cells (AID 720679)
# Procedure, shortened: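 HEK293 cells (2,000/well, 10% dialyzed FBS) attached 4-5 hr, then dosed with compound or DMSO and incubated overnight at 37C, 5% CO2. Red fluorescence read at 540/590 nm, Rose Bengal sodium as reference fluorophore.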
# [9] = qHTS assay to test for compound auto fluorescence at 535 nm (green) in HEK293 cells (AID 720680)
# [10] = qHTS assay to test for compound auto fluorescence at 460 nm (blue) in HEK293 cell free culture (AID 720681)
# Procedure, shortened: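 Blue fluorescence (Ex 405/Em 460 nm, triamterene-equivalent) was read immediately after pin transfer of compound or DMSO into medium (DMEM, 10% FBS) without cells.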
# [11] = qHTS assay to test for compound auto fluorescence at 535 nm (green) in HEK293 cell free culture (AID 720682)
# Procedure, shortened: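 Fluorescein serves as the green reference fluorophore; each compound's intrinsic emission at 535 nm (excitation 485 nm) is reported as an equivalent amount of that dye, measured in serum-containing DMEM without cells.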
# [12] = qHTS assay to test for compound auto fluorescence at 590 nm (red) in HEK293 cell free culture (AID 720683)
# Procedure, shortened: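 Red-channel autofluorescence of compounds in culture medium (DMEM, 10% FBS), no cells, measured at 540/590 nm. Rose Bengal sodium is the reference fluorophore for equivalence.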
# [13] = qHTS assay to test for compound auto fluorescence at 590 nm (red) in HepG2 cell free culture (AID 720684)
# Procedure, shortened: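 Cell-free; medium MEM + 10% FBS; compound or DMSO added by pintool; read Ex 540/Em 590 nm; Rose Bengal sodium as red reference fluorophore.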
# [14] = qHTS assay to test for compound auto fluorescence at 460 nm (blue) in HepG2 cell free culture (AID 720685)
# Procedure, shortened: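 Cell-free plates of MEM plus 10% FBS received 23 nL compound or DMSO vehicle; blue-channel (405/460 nm) intensity scored against triamterene as reference fluorophore.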
# [15] = qHTS assay to test for compound auto fluorescence at 535 nm (green) in HepG2 cell free culture (AID 720686)
# [16] = qHTS assay to test for compound auto fluorescence at 460 nm (blue) in HepG2 cells (AID 720687)
# Procedure, shortened: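 Blue-channel autofluorescence (Ex/Em 405/460 nm, triamterene-equivalent) was measured after 1 hr compound exposure at 37 C, 5% CO2. Cells were HepG2, plated overnight at 37 C in MEM plus 10% FBS.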
# [17] = molecular target: Glucocorticoid receptor (Homo sapiens) (UniProt P04150); assay: qHTS assay to identify small molecule agonists of the glucocorticoid receptor (GR) signaling pathway (AID 720691; active means well fitted activation curve with a large enough effect in the signal ratio in the repeat runs, not every such curve was filed as active; the % refers to the signal ratio)
# Glucocorticoid receptor (Homo sapiens), sequence (P04150 whole entry, looked up): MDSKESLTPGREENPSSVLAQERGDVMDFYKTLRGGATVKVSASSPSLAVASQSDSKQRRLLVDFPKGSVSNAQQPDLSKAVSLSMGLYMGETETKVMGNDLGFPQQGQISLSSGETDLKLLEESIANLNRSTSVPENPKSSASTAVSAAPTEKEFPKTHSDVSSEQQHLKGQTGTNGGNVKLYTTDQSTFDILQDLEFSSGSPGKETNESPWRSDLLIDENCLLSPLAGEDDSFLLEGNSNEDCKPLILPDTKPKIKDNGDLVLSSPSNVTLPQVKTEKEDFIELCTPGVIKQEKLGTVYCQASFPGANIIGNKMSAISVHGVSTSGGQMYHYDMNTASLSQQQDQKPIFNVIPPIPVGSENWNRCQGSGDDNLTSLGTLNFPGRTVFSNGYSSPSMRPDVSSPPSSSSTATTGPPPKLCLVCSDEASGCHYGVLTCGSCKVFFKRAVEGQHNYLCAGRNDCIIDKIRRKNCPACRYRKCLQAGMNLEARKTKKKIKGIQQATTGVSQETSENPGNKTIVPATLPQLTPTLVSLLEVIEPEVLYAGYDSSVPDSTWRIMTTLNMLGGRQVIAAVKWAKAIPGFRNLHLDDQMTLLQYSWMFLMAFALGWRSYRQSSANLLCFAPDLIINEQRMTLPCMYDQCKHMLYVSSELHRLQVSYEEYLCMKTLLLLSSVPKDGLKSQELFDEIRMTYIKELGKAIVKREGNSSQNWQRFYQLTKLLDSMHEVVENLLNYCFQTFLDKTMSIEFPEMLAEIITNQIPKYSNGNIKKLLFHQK
# Procedure, shortened: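 Steps: seed GR-bla HeLa cells, incubate 4 h at 37 C/5% CO2; pin-transfer DMSO-dissolved compounds; incubate 18 h at 37 C; add LiveBLAzer B/G FRET substrate; after 2 h at room temperature, measure fluorescence.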
# [18] = molecular target: Glucocorticoid receptor (Homo sapiens) (UniProt P04150); assay: qHTS assay to identify small molecule antagonists of the glucocorticoid receptor (GR) signaling pathway (AID 720692; active means well fitted inhibition curve with a large enough effect in the signal ratio in the repeat runs, not every such curve was filed as active; the % refers to the signal ratio)
# Procedure, shortened: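 Antagonism was scored as loss of dexamethasone-driven (5 nM final) reporter signal in HeLa cells bearing a glucocorticoid response element–beta-lactamase construct, after 18 h compound exposure at 37 C and 2 h FRET substrate loading.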
# [19] = qHTS assay for small molecule disruptors of the mitochondrial membrane potential (AID 720635)
# Procedure, shortened: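 Mitochondrial membrane potential tracked with Mito-MPS dye, red aggregates (ex 540/em 590 nm) against green monomers (ex 490/em 535 nm). Compound treatment 1 hr at 37C, dye 30 min in HepG2.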
smiles,measurement,setting,value
C=CC(C)(O)CCCC(C)CCCC(C)CCCC(C)C (stereo not given),Potency,[1],inactive
same,Potency,[2],inactive
same,Potency,[3],inactive
same,Potency,[4],inactive
same,outcome,[5],inactive
same,outcome,[6],inactive
same,Potency,[7],inactive
same,outcome,[8],inactive
same,outcome,[9],inactive
same,Potency,[10],inactive
same,outcome,[11],inactive
same,outcome,[12],inactive
same,outcome,[13],inactive
same,Potency,[14],inactive
same,outcome,[15],inactive
same,Potency,[16],inactive
same,Potency,[17],inactive
CCCCC(CC)C(=O)OCCOCCOCCOCCOC(=O)C(CC)CCCC (stereo not given),Potency,[1],inactive
same,Potency,[2],inactive
same,Potency,[3],inactive
same,Potency,[4],inactive
same,outcome,[5],inactive
same,outcome,[6],inactive
same,Potency,[7],inactive
same,outcome,[8],inactive
same,Potency,[10],inactive
same,outcome,[11],inactive
same,outcome,[12],inactive
same,outcome,[13],inactive
same,Potency,[14],inactive
same,outcome,[15],inactive
same,Potency,[16],inactive
same,Potency,[17],inactive
C1COCO1,Potency,[1],inactive
same,Potency,[2],inactive
same,Potency,[3],inactive
same,Potency,[4],inactive
same,outcome,[5],inactive
same,outcome,[6],inactive
same,Potency,[7],inactive
same,outcome,[8],inactive
same,outcome,[9],inactive
same,Potency,[10],inactive
same,outcome,[11],inactive
same,outcome,[12],inactive
same,outcome,[13],inactive
same,Potency,[14],inactive
same,outcome,[15],inactive
same,Potency,[17],inactive
same,Potency,[18],inactive
O=C(CCCN1CCC(O)(c2ccc(Br)cc2)CC1)c1ccc(F)cc1,Potency,[1],inactive
same,Potency,[2],inactive
same,Potency,[3],inactive
same,Potency,[4],inactive
same,"fluorescence, relative to Rose Bengal",[5],0.666% [at 18.6 µM]
same,"fluorescence, % of fluorescein control",[6],0.0047% [at 18.6 µM]
same,"fluorescence, % of triamterene",[7],-0.176% [at 18.6 µM]
same,"fluorescence, % of fluorescent control",[8],-0.139% [at 18.6 µM]
same,"fluorescence, % of fluorescent control",[10],0.0856% [at 18.6 µM]
same,activity change,[11],0.0165% [at 18.6 µM]
same,"fluorescence, % of fluorescent control",[12],0.118% [at 18.6 µM]
same,"fluorescence, % of fluorescent control",[14],0.0015% [at 18.6 µM]
same,"fluorescence, % of fluorescein control",[15],-0.0224% [at 18.6 µM]
same,"fluorescence, % of fluorescent control",[16],0.0362% [at 18.6 µM]
same,Potency,[17],inactive
same,Potency,[18],inactive
CCOC(=N)CC(=O)OCC,Potency,[1],inactive
same,Potency,[2],inactive
same,Potency,[3],inactive
same,Potency,[4],inactive
same,outcome,[5],inactive
same,outcome,[6],inactive
same,Potency,[7],inactive
same,outcome,[8],inactive
same,Potency,[10],inactive
same,outcome,[11],inactive
same,outcome,[12],inactive
same,outcome,[13],inactive
same,Potency,[14],inactive
same,outcome,[15],inactive
same,Potency,[16],inactive
CCOc1cc(N)c(Cl)cc1C(=O)NCC1CN(Cc2ccc(F)cc2)CCO1 (stereo not given),Potency,[1],inactive
same,Potency,[2],inactive
same,Potency,[3],inactive
same,Potency,[4],inactive
same,outcome,[6],inactive
same,Potency,[7],inactive
same,outcome,[8],inactive
same,outcome,[9],inactive
same,Potency,[10],inactive
same,outcome,[11],inactive
same,outcome,[12],inactive
same,outcome,[13],inactive
same,Potency,[14],inactive
same,outcome,[15],inactive
same,Potency,[16],inactive
same,Potency,[17],inactive
CC1=C(C=O)C(C)(C)CCC1,Potency,[1],inactive
same,Potency,[2],inactive
same,Potency,[3],inactive
same,Potency,[4],inactive
same,outcome,[5],inactive
same,outcome,[6],inactive
same,Potency,[7],inactive
same,outcome,[8],inactive
same,outcome,[9],inactive
same,Potency,[10],inactive
same,outcome,[11],inactive
same,outcome,[12],inactive
same,outcome,[13],inactive
same,Potency,[14],inactive
same,outcome,[15],inactive
same,Potency,[16],inactive
same,Potency,[17],inactive
same,Potency,[18],inactive
O=C(CCCCCCC(=O)Nc1ccccc1)NO,Potency,[1],2.11 µM (active) and 1.68 µM (active)
same,Potency,[2],inactive
same,Potency,[3],inactive
same,Potency,[4],inactive
same,Potency,[19],inactive
same,outcome,[5],inactive
same,outcome,[6],inactive
same,Potency,[7],inactive
same,outcome,[8],inactive
same,Potency,[10],inactive
same,outcome,[11],inactive
same,outcome,[12],inactive
same,Potency,[14],inactive
same,outcome,[15],inactive
same,Potency,[16],inactive
